Assays:
Assay type in all cases: functional
[1] = tested on: Plasmodium falciparum; test: GSK_TCMDC: Inhibition of Plasmodium falciparum 3D7 in whole red blood cells, using parasite LDH activity as an index of growth. Test compounds present at 2uM
[2] = tested on: Plasmodium falciparum; test: GSK_TCMDC: Inhibition of Plasmodium falciparum Dd2 in whole red blood cells, using parasite LDH activity as an index of growth. Test compounds present at 2uM
[3] = tested on: HepG2; test: GSK_TCMDC: Percent inhibition of human HepG2 cell line. Test compounds present at 10uM.

SMILES	Inhibition [1] [%]	Inhibition [2] [%]	Inhibition [3] [%]
COC(=O)c1ccccc1N1CCN(CCCCNC(=O)c2ccc(NC(=O)c3cc(Cl)cc(Cl)c3)cc2)CC1	100	42	20
NCCc1cccc(-c2cnc3[nH]cc(-c4ccc(C(=O)O)cc4)c3c2)c1.O=C(O)C(F)(F)F	99	98	4
CCc1nc2c(cnn2CC)c(NC2CCOCC2)c1CNC(=O)c1ccoc1C	97	87	6
O=C(NC(CCCN1CCC2(CC1)OCc1ccccc12)c1ccc(Cl)c(Cl)c1)c1cc(C(F)(F)F)cc(C(F)(F)F)c1 (stereo not given)	100	99	55
COc1ccc(NC(=O)/C=C/c2ccccc2Cl)cc1OCCN1CCN(c2ccncc2)CC1	100	52	7
CCc1nc2c(N)nc(N)nc2nc1-c1ccc(OC)cc1	86	0	44
CC(C)(CN1CCCC1)CN(Cc1ccc(-c2ccc(C(F)(F)F)cc2)cc1)C(=O)Cn1c(CCc2cccc(F)c2F)nc(=O)c2ccccc21.O=C(O)C(O)C(O)C(=O)O	97	64	57
CN1CCN(CC(=O)Nc2ccc(-c3ccc(-c4nc5cc(C(F)(F)F)ccc5[nH]4)cc3)cc2)CC1	100	98	43
Br.CC(C)(C)c1ccc(OCCCON2C(=N)N=C(N)NC2(C)C)c(C(C)(C)C)c1	93	97	64
Cc1cc(N(C)CCN(C)C)nc(Nc2ccc(Cl)cc2)n1	92	14	0
CCc1cn2c3c(cc(C(=O)N[C@@H](Cc4ccccc4)[C@H](O)CNC4CCOCC4)cc13)N(C(C)C)S(=O)(=O)CC2.O=CO	98	99	0
O=C(NC1CCN(CCN2CCC(c3c[nH]c4ccccc34)CC2)CC1)c1ccc(-c2ccc(C(F)(F)F)cc2)cc1	99	100	100
O=C(CCn1cncn1)N1CCCC(c2[nH]c3ccccc3c2-c2ccncc2)C1 (stereo not given)	97	79	1
Cc1cc(=NN=Cc2ccc(F)cc2)c2cccc(C)c2[nH]1	100	99	7
CC1CN(c2cc(=O)n(Cc3cccc(NC(=O)Nc4ccc(-c5ccccc5)cc4)c3)cn2)CC(C)N1.O=C(O)C(F)(F)F (stereo not given)	100	63	2
CC1C(c2cccc(Cl)c2)OCC(C)(C)N1C(=O)CCN1CCCCC1.Cl (stereo not given)	88	5	2
Cc1ccc(-c2nc3cc(NC(=O)c4ccc([N+](=O)[O-])o4)ccc3o2)cc1Cl	100	97	24
O=C(Nc1cccc(CN2CCCN(Cc3ccc4c(c3)OCO4)CC2)c1)c1ccc(-c2ccccc2)cc1.O=C(O)C(F)(F)F	90	19	48
Nc1c2c(nc3ccc(C(=O)Nc4ccccc4)cc13)CCCC2	100	78	20
Cl.N#Cc1ccc2c(c1)CCN(CCC1CCC(Nc3ncnc4ccccc34)CC1)C2 (stereo not given)	100	96	65

SMILES	Inhibition [1] [%]	Inhibition [2] [%]	Inhibition [3] [%]
Cc1cccc2nc(-c3cccc(-c4ccc(NC(=O)CS(C)(=O)=O)cc4)c3)[nH]c12	85	8	3
CCCCCCCN1CC[C@@H](CCCc2ccnc3ccc(OCCC4CCNCC4)cc23)[C@@H](CC)C1.Cl	100	100	94
CCC(CC)NCc1c(O)ccc2c(CNC(CC)CC)c(O)ccc12.Cl	100	94	4
Cl.N=C(N)c1ccc(OCc2cccc(COc3ccc(C(=N)N)cc3I)c2)c(I)c1	100	100	7
COc1ccc(Nc2nccc(NCC(O)c3cccc(C(F)(F)F)c3)n2)cc1 (stereo not given)	98	33	22
CN1CCC(N2CCN(Cc3ccc(-c4ccc(-c5nc6cc(F)ccc6[nH]5)s4)cc3)CC2)CC1.O=C(O)C(F)(F)F	100	100	62
c1ccc(-n2cncn2)cc1	93	96	0
CCN(CC)CCOc1ccc(NC(=O)c2oc3ccccc3c2C=Cc2ccccc2)cc1.O=C(O)/C=C/C(=O)O	98	54	51
Cc1cc(N[C@@H](Cc2ccccc2)C(=O)NCCc2ccccc2)nc(NCCc2ccc(F)cc2)n1.O=C(O)C(F)(F)F	99	89	9
CC(=O)Nc1ccc(OCCCCN(Cc2ccccc2C(F)(F)F)c2ccc(C(F)(F)F)c(C#N)c2)c(Cl)c1	96	96	14
Cc1nn(CC(C)C)c2sc(C(=O)N3CCN(S(=O)(=O)c4ccc(C#N)cc4)CC3)cc12	99	99	14
CCCCCCC(C)c1cc(O)c2c(c1)OC(=O)CC2(CC)c1ccccn1.Cl (stereo not given)	100	0	15
CC(C)CNCc1cccc(-c2cccc(CNC3CCN(Cc4ccccc4)CC3)c2)c1.O=C(O)C(F)(F)F	100	99	32
COc1ccc(-c2nc3c(N)nc(N)nc3nc2C(C)C)cc1	96	0	71
CCn1c(-c2nonc2N)nc2cnc(Oc3cccc(NC(=O)c4ccc(OCCN5CCCCC5)cc4)c3)cc21	98	7	16
CC(C)(C)OC(=O)c1c(NC(=O)/C=C/c2ccc(O)c(O)c2)sc2c1CCCC2	97	77	4
Cn1cncc1C(=O)Nc1cccc(-c2ccc(-c3nc4cc(C(F)(F)F)ccc4[nH]3)cc2)c1	97	98	4
O=C(/C=C/c1ccc2ccccc2c1)NCC1(c2ccc(-c3ccccc3)cc2)CCOCC1	95	34	9
NS(=O)(=O)c1cncc(-c2ccc3nccc(-c4cn[nH]c4)c3n2)c1	99	100	33
CCOC(=O)c1nc(-c2ccccc2)[nH]c1NC(=S)NC1CCCCC1	96	1	6

SMILES	Inhibition [1] [%]	Inhibition [2] [%]	Inhibition [3] [%]
CN(C)c1ccc(C=C2SC(=N)N(c3nccs3)C2=O)cc1	97	50	38
CC(C)(C)c1ccc(NC(=O)c2ccc(CN3CCCN(Cc4ccsc4)CC3)cc2)cc1.O=C(O)C(F)(F)F	96	0	50
O=C(O)C(F)(F)F.c1ccc(-n2ncc(CNCc3ccc(-c4cccc(-c5nc6ccccc6[nH]5)c4)cc3)n2)cc1	94	9	21
Oc1cc(Nc2ccnc3cc(I)ccc23)ccc1F	99	99	0
Br.CC1(C)NC(N)=NC(=N)N1OCCCc1cc(Cl)c(Cl)cc1Cl	95	96	55
CC1CCC(C[C@@H](C(=O)N[C@@H](CCC(=O)N2CCCCC2)C(=O)Nc2nccs2)[C@H](C(C)C)N(O)C=O)CC1 (stereo not given in full)	87	70	38
COc1ccc(C[C@H](N)C(=O)N[C@H]2[C@@H](O)[C@H](n3cnc4c(N(C)C)ncnc43)O[C@@H]2CO)cc1.Cl	100	91	98
N#Cc1ccc(CN2CCCN(Cc3cccc(NC(=O)c4cc5ccccc5s4)c3)CC2)cc1.O=C(O)C(F)(F)F	97	36	31
O=[N+]([O-])c1cccc(S(=O)(=O)N2CCN(CC(O)COc3ccc(-c4ccccc4)cc3)CC2)c1 (stereo not given)	94	32	11
N#Cc1ccc(CN2CCCN(c3ccc(NC(=O)c4ccc(F)cc4)cc3)CC2)cc1.O=C(O)C(F)(F)F	90	61	12
O=C(/C=C/c1ccc(Cl)c(Cl)c1)NCCCCCN1CC[C@H](NC(=O)c2ccc3c(c2)OCO3)C1	94	3	32
Cc1cn(CC(=O)Nc2cccc(-c3cccc(-c4nc5cc(C(F)(F)F)ccc5[nH]4)c3)c2)c(=O)[nH]c1=O	92	51	15
Oc1c(C(Nc2nc3ccccc3s2)c2ccccc2)ccc2cccnc12 (stereo not given)	95	83	45
Nc1nc(N)c2c(ccc3c2ccn3Cc2ccc(-c3ccccc3)cc2)n1	98	93	100
O=C(/C=C/c1ccc(Cl)c(Cl)c1)NCC(CCCN1CCC(c2c[nH]c3ccccc23)CC1)c1ccccc1 (stereo not given)	100	46	98
CS(=O)(=O)c1ccc2c(c1)CCN(CCC1CCC(NC(=O)C(=Cc3ccc(Cl)cc3Cl)c3ccc(-c4ccccc4)cc3)CC1)CC2 (stereo not given)	81	16	33
O=C(O)C(F)(F)F.c1ccc(CCNCc2ccc(-c3ccc(CNC4CCN(Cc5ccccc5)CC4)cc3)nc2)cc1	100	99	34
CC1(C)CCNc2cc(NC(=O)c3ccc(-c4ncccc4C(F)(F)F)cc3)ccc21.Cl	97	86	7
O=C(/C=C/c1ccc(Cl)c(Cl)c1)NCCCCCN1CCCN(C(=O)Nc2ccc(F)c(F)c2)CC1	100	0	26
Nc1ncc(-c2ccsc2)cc1-c1nc2ccccc2[nH]1	99	8	33
